Source: PubChem BioAssay
Only some compounds are listed: those with a hit (about 19% of all), similar ones and a draw of the others.
DT40 TDP1 no CPT: qHTS for Inhibitors of human tyrosyl-DNA phosphodiesterase 1 (TDP1): qHTS in cells in absence of CPT. DT40 Tdp1-/- hTDP1 cells, no CPT, ATP luminescence, 48 h. Potency, µM (titrated, usually from 46.2 µM), for the others: at the top dose activity change, negative = growth inhibition, usual class: inhibitors. 420,000 compounds, 15% hits; also: potency is read from the fitted curve at half-maximal effect; nearly all actives have a fitted effect of over 55% in size
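Seeded 400 DT40-hTDP1 cells/well (vehicle DMSO, no 20 nM CPT); pinned compounds; ≥48 hr at 37 °C; CellTiter-Glo luminescence as viability measure.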
uPA surface inh: qHTS for Inhibitors of Cell Surface uPA Generation | cell surface uPA generation assay, qHTS | Potency, µM (titrated, usually from 38.3 µM), inactives show top-dose activity change, negative = inhibition, usual class: inhibitors | 330,000 compounds, 0.31% hits; active = well fitted inhibition curve with a large enough effect; inconclusive = small, poorly fitted or top-dose-only effect; inactive = no such curve, though single readings can be large or run the other way; tested in mouse RAW 264.7 cells; also: potency is read from the fitted curve at half-maximal effect; nearly all actives have a fitted effect of over 55% in size
HT1080 IDH1KD tx: qHTS for induction of synthetic lethality in tumor cells producing 2HG: qHTS for the HT-1080-IDH1KD cell line; HT-1080 IDH1 knockdown viability, ATP luminescence, 48 h; 360,000 compounds, 2% hits; Potency, µM (highest dose often 46.1 µM), for the others: top-dose activity, negative = toxicity, usual class: cytotoxic;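 also: potency is read from the fitted curve at half-maximal effect; 0% = DMSO wells and -100% = cell-free medium wells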
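% activity derives from luminescence (CellTiter-Glo), normalised to DMSO and no-cell wells. HT-1080-IDH1KD cells, 750/well, had 48 h compound exposure at 37 °C.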
IL-1B inflam inh: qHTS for Inhibitors of Inflammasome Signaling: IL-1-beta AlphaLISA Primary Screen. THP-1 LPS/ATP IL-1B secretion, AlphaLISA, 16 h; stronger effect = lower value. AID 743279, 2014. 360,000 compounds, 4.7% hits. activity change, % at 57.5 µM; in the data active = activity change below about -50%; inconclusive = mostly about -30% to -49%
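THP-1 cells pretreated 1 hr with compounds (up to 57.5 uM final), then stimulated with LPS (250 ng/mL final) plus ATP (1.25 mM final); secreted IL-1B measured by AlphaLISA after 16 hr, decreased signal indicating inhibition.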
TDP1 cell CPT: qHTS for Inhibitors of human tyrosyl-DNA phosphodiesterase 1 (TDP1): qHTS in cells in presence of CPT. chicken DT40 Tdp1-/-;hTDP1 cells + 20 nM CPT, ATP luminescence, 48 h. Potency, µM (doses to about 46.2 µM), for the others: at the highest dose activity change, negative = growth inhibition, hits mostly inhibitors. 420,000 compounds, 12% hits. AID 686979, 2013; also: potency is read from the fitted curve at half-maximal effect; nearly all actives have a fitted effect of over 55% in size
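Chicken DT40 Tdp1-/- cells complemented with human TDP1, 400 cells/well, exposed to compounds plus 20 nM camptothecin for at least 48 h at 37 C; viability read as ATP content by CellTiter-Glo luminescence.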
HT1080NT lethal: qHTS for induction of synthetic lethality in tumor cells producing 2HG: qHTS for the HT-1080-NT fibrosarcoma cell line; HT-1080-NT fibrosarcoma viability, CellTiter-Glo ATP luminescence, 48 h; Potency, µM (series often up to 46.1 µM), for the others: at the top dose activity, negative = less viability, actives largely listed as cytotoxic; 360,000 compounds, 1.6% hits;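 also: NT is the 2HG producing partner of a matched IDH1 knockdown line; potency is read from the fitted curve at half-maximal effect; 0% = DMSO-treated cells and -100% = media-only wells without cells; nearly all actives have a fitted effect of over 55% in size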
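Viability of the 2HG-overproducing fibrosarcoma line after 48 hours of compound exposure at 37 degrees C was determined by luminescence with CellTiter-Glo, and concentration-effect curves were then fitted and categorized.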
Starred values were filed as active, the others as inactive; [ ] = dose if it differs, or a comment. Unless noted, calls follow the shape of the dose curve; as a rule, active = well fitted curve in the direction sought with a large enough effect; inconclusive = small, poorly fitted or top-dose-only effect, or another doubt; inactive = no such curve, though single readings can be large; an effect the other way counts as inactive or inconclusive. Unless noted, % is scaled to controls: 0 for no effect and ±100 for the full control effect.

For CCCn1c(NCc2ccco2)nc2c1c(=O)n(C)c(=O)n2C the results were DT40 TDP1 no CPT 13µM*, uPA surface inh -6.4%, HT1080 IDH1KD tx 0.8%[9.24 µM], IL-1B inflam inh -8.6, TDP1 cell CPT inconclusive and HT1080NT lethal -1.2%.
For CCOc1ccc(C(=O)CC(C(=O)O)N2CCCCC2)cc1 (configuration not stated) the results were DT40 TDP1 no CPT inconclusive, uPA surface inh inconclusive, HT1080 IDH1KD tx inconclusive, IL-1B inflam inh -57.1*, TDP1 cell CPT 13µM* and HT1080NT lethal inconclusive.
Screening CC(C)NC(=S)NC(=O)c1ccc(-c2ccccc2)cc1 returned DT40 TDP1 no CPT 16.4µM*, uPA surface inh -2.5%, HT1080 IDH1KD tx -17.1%, IL-1B inflam inh -56.9*, TDP1 cell CPT 23.1µM* and HT1080NT lethal -2.0%.
Screening COc1ccc(-c2ccc(OC)c([C@H]3[C@@H]4C=CCC[C@@]4(C)C(=O)N3Cc3ccccc3)c2)cc1OC returned DT40 TDP1 no CPT inconclusive, uPA surface inh inconclusive, HT1080 IDH1KD tx inconclusive, IL-1B inflam inh 0.0, TDP1 cell CPT inconclusive and HT1080NT lethal -23.8%.
Screening COC(=O)C1(C(=O)OC)C[C@H](/C=C/c2ccccc2)N(Cc2ccccc2OC)[C@@H]1c1ccc(F)cc1 returned DT40 TDP1 no CPT inconclusive, HT1080 IDH1KD tx -0.9%, IL-1B inflam inh 27.3, TDP1 cell CPT inconclusive and HT1080NT lethal -15.1%.
`CC(=O)Nc1cccc(-c2ccnc3c2CC(C(=O)NC(C)C)O3)c1` (configuration not stated) gave DT40 TDP1 no CPT inconclusive, HT1080 IDH1KD tx 18.0%, IL-1B inflam inh -16.8, TDP1 cell CPT -21.7% and HT1080NT lethal -3.2%.
Screening Cc1nnc(N/N=C/c2ccc(Br)cc2)n1N returned DT40 TDP1 no CPT 6.2%, uPA surface inh inconclusive, HT1080 IDH1KD tx 23.1µM*, IL-1B inflam inh 0.0, TDP1 cell CPT inconclusive and HT1080NT lethal inconclusive.
Screening O=C(N/N=C/c1ccccc1[N+](=O)[O-])c1ccc(COc2ccccc2-c2ccccc2)cc1 returned DT40 TDP1 no CPT 11.6µM*, uPA surface inh -1.9%, HT1080 IDH1KD tx 10.1%, IL-1B inflam inh -4.4, TDP1 cell CPT 11.6µM* and HT1080NT lethal 6.7%.
For Cc1ccc(S(=O)(=O)Nc2ccc(Cl)cc2C(=O)c2ccccc2)cc1 the results were DT40 TDP1 no CPT inconclusive, uPA surface inh -9.9%, HT1080 IDH1KD tx -15.1%, IL-1B inflam inh 0.0, TDP1 cell CPT -23.6% and HT1080NT lethal -11.7%.
For CN(C(=O)c1ccccc1Cl)C1CCCCC1 the results were DT40 TDP1 no CPT -18.4%, HT1080 IDH1KD tx -2.5%, IL-1B inflam inh 3.9, TDP1 cell CPT -6.8% and HT1080NT lethal 17.1%.
COc1ccc(CCNC(=O)CCc2c(C)c3cc4c(C)c(C)oc4cc3oc2=O)cc1 was read as DT40 TDP1 no CPT 20.6µM* and TDP1 cell CPT 10.3µM*.
For COc1ccccc1N=c1scc(-c2ccc3c(c2)NC(=O)CO3)n1CC1CCCO1 (configuration not stated) the results were DT40 TDP1 no CPT 18.4µM*, uPA surface inh -9.6%, HT1080 IDH1KD tx -29.0%, IL-1B inflam inh 0.0, TDP1 cell CPT -94.9% and HT1080NT lethal -18.4%.
